Bioassay records: PubChem, National Center for Advancing Translational Sciences (NCATS)
TSHR antag: Antagonists of the Thyroid Stimulating Hormone Receptor: HTS campaign; Thyrotropin receptor (Homo sapiens), P16473; AID 504810, 2011; activity change, negative = inhibition, % at 11.5 µM; TSHR-expressing cells, TSH-stimulated cAMP HTRF, 2 h; hits give low values; 330,000 compounds, 0.2% hits;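 active means activity change below a set negative limit, meaning inhibition stronger than a set level, cut at about -70% in these data; inconclusive means activity change between two set negative limits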; further: on the % scale 0 is the no-effect control and ±100 the full control effect
Target sequence (P16473 whole entry, looked up): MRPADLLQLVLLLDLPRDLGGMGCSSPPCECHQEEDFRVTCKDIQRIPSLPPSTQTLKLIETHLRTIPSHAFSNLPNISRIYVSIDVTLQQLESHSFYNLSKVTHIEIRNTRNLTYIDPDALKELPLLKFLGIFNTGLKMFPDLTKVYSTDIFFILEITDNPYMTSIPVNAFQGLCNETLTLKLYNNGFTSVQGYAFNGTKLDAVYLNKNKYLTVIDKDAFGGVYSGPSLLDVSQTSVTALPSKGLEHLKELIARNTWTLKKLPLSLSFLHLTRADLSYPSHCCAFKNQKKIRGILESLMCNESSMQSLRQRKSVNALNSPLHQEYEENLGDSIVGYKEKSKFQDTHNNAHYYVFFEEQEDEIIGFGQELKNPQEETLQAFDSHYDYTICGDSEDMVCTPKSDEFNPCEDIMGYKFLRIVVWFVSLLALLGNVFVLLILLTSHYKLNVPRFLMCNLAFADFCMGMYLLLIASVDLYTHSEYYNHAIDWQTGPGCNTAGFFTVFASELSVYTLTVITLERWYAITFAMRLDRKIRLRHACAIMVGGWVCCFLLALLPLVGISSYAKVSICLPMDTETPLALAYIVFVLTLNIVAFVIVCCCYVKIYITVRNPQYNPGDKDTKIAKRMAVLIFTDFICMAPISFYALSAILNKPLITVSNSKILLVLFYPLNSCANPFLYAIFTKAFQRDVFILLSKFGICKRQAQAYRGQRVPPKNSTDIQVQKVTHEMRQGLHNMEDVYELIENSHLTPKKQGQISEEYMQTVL
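TSHR-expressing cells, 200/well, pre-treated with compound, then stimulated with EC80 TSH (4nM final) for 2 hours at 37 deg C. cAMP measured by competitive HTRF: anti-cAMP cryptate antibody in lysis buffer plus cAMP-d2, read after 30 minutes at room temperature.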
uPA generation: qHTS for Inhibitors of Cell Surface uPA Generation; cell surface uPA generation assay, qHTS; Potency, µM (titrated, usually from 38.3 µM), inactives show at the highest dose activity change, negative = inhibition, most hits filed as inhibitors; 330,000 compounds, 0.31% hits; AID 540303, 2011; active means well fitted inhibition curve with a large enough effect; inconclusive means small, poorly fitted or top-dose-only effect; inactive means no such curve, though single readings can be large or run the other way; tested in mouse RAW 264.7 cells; further: potency means the concentration at half of the fitted maximal effect; on the % scale 0 is the no-effect control and ±100 the full control effect; nearly all actives have a fitted effect of over 55% in size
CCT chaperon mod: High-Throughput Screening for Modulators of Cytosolic Chaperonin Activity. purified chaperonin ATPase assay, HTRF ADP detection, 30 min. activity change, % (test concentration not listed), hits read low. 360,000 compounds, 0.3% hits; in the data active means activity change below about -30%; further: on the % scale 0 is the no-effect control and ±100 the full control effect
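Enzyme 40 or 20 nM (batch-dependent) in Tris pH 7.4/KCl/MgCl2/DTT; cpd 76 uM single point; ATP 10 uM; 30 min 37 °C; Transcreener ADP HTRF detection, 30 min RT; ratio 665/615.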
Mm-Cpn inhibitor: Inhibitors of TCP-1 ring complex (TRiC) of Methanococcus maripaludis (MmCpn): qHTS. Chaperonin Mm-Cpn (Methanococcus maripaludis). purified Mm-Cpn ATPase, ADP Transcreener TR-FRET. Potency, µM (doses to about 76.9 µM), for inactives: at the top dose activity, negative = inhibition, hits mostly inhibitors. 330,000 compounds, 0.031% hits. AID 504842, 2011; active means well fitted inhibition curve with a large enough effect; inconclusive means small, poorly fitted or top-dose-only effect; further: potency means the concentration at half of the fitted maximal effect; on the % scale 0 is the no-effect control and ±100 the full control effect; nearly all actives have a fitted effect of over 80% in size
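Compound-treated chaperonin, 25 nM final, turns over 10 uM ATP at 37°C for 30 min following a 10 min preincubation; ADP generated competes with ADP-d2 for Eu-cryptate antibody, lowering FRET.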
gsp ag: qHTS for Agonist of gsp, the Etiologic Mutation Responsible for Fibrous Dysplasia/McCune-Albright Syndrome: qHTS; gsp mutant cells, cAMP HTRF, 30 min; Potency, µM (top dose mostly 76.9 µM), for the others: top-dose activation (cAMP increase), hits mostly activators; 340,000 compounds, 0.13% hits; active means well fitted activation curve with a large enough effect; inconclusive means small, poorly fitted or top-dose-only effect, or another doubt; inactive means no such curve, though single readings can be large or run the other way; cell line not stated here;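 further: phosphodiesterase inhibitor Ro 20-1724 added with compounds to block cAMP breakdown; potency means the concentration at half of the fitted maximal effect; nearly all actives have a fitted effect of over 60% in size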
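Cells in DMEM/10% FBS with G418 were pretreated with compounds in DMSO plus […] (300 uM stock) for 30 min at 37C. cAMP was measured by HTRF (cAMP-d2 plus anti-cAMP antibody-K) after 30 min at room temperature.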
gsp antagonist: qHTS for Antagonists of gsp, the Etiologic Mutation Responsible for Fibrous Dysplasia/McCune-Albright Syndrome: qHTS | gsp-mutant cells, cAMP HTRF, 30 min | Potency, µM (series often up to 76.9 µM), inactives show top-dose activity change, negative = inhibition, actives largely listed as inhibitors | 340,000 compounds, 0.4% hits | AID 624288, 2012; calls by dose curve; cell line not stated here;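 further: intracellular cAMP measured with PDE inhibitor Ro 20-1724 present during compound exposure; potency means the concentration at half of the fitted maximal effect; on the % scale 0 is the no-effect control and ±100 the full control effect; nearly all actives have a fitted effect of over 65% in size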
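HTRF cAMP read-out (cAMP-d2 plus anti-cAMP antibody-K in lysis buffer, 30 min RT). Before lysis, cells are exposed to compounds with […] for 30 min at 37C in DPBS containing Ca/Mg, BSA and Tween 20.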
An asterisk follows results filed as active; [ ] = dose if it differs, or a comment. Compounds with a hit are over-represented: about 1.2% of the library has one in this group of screens.

`O=C(Nc1ccc2c(c1)OCCO2)NC1(C(F)(F)F)Oc2ccccc2O1` gave TSHR antag 5, uPA generation 2.5µM*, CCT chaperon mod 0, Mm-Cpn inhibitor 0%, gsp ag 25% and gsp antagonist -6%.
For Cc1nc2c(ncn2-c2ccccc2)c(=O)n1NC(=O)CN1CCOCC1 the results were TSHR antag -7, uPA generation 9%, CCT chaperon mod -1, Mm-Cpn inhibitor 1%, gsp ag -1% and gsp antagonist 2%.
Screening Cc1ccc(-c2noc(C3CCCN(C(=O)c4ccccc4Br)C3)n2)cc1 (centres undefined) returned TSHR antag -18, uPA generation -1%, CCT chaperon mod -4, Mm-Cpn inhibitor 0%, gsp ag -14% and gsp antagonist 45µM*.
Screening Cc1csc2nc(O)c(C(=O)NC3CCCCCC3)c(=O)n12 returned TSHR antag -3, uPA generation 0%, CCT chaperon mod -35*, Mm-Cpn inhibitor -3%, gsp ag 11%[15.4 µM] and gsp antagonist -10%.
Screening O=S(=O)(N[C@H]1C[C@@H](NS(=O)(=O)OCC(Cl)(Cl)Cl)C2CCCCC21)OCC(Cl)(Cl)Cl (some centres undefined) returned TSHR antag -12, uPA generation -7%, CCT chaperon mod 0, Mm-Cpn inhibitor -4%, gsp ag inconclusive and gsp antagonist -6%.
`Cc1cc(C)c(S(=O)(=O)N2CCCc3ccccc32)c(C)c1` gave TSHR antag -11, uPA generation inconclusive, CCT chaperon mod -3, Mm-Cpn inhibitor 0%, gsp ag -2% and gsp antagonist inconclusive.
Screening O=S(=O)(c1ccc(F)cc1)N1CCN(c2ccc(F)cc2)CC1 returned TSHR antag -3, uPA generation 10%, CCT chaperon mod -2, Mm-Cpn inhibitor 3%, gsp ag -27% and gsp antagonist -1%.
Cc1ccc(NC(=O)COC(=O)c2ccc3c(c2)OCCO3)cc1S(=O)(=O)N1CCOCC1 was read as TSHR antag -9, uPA generation -1%, CCT chaperon mod 2, Mm-Cpn inhibitor -2%, gsp ag -3%[15.4 µM] and gsp antagonist -21%.
`O=C(OCCCc1cc2ccccc2c(=O)o1)c1ccccc1C(F)(F)F` gave TSHR antag 13, uPA generation 19%, CCT chaperon mod 1, Mm-Cpn inhibitor -1% and gsp antagonist -7%.
`Cc1ccc(NC(=O)Cn2nc(C)c([N+](=O)[O-])c2C)cc1C` gave TSHR antag 0, uPA generation 3%, CCT chaperon mod 0, Mm-Cpn inhibitor -4%, gsp ag inconclusive and gsp antagonist -1%.
`CC(=O)c1c(C)oc2ccc(NS(=O)(=O)c3ccc(O)c(C(=O)O)c3)cc12` gave TSHR antag 10, uPA generation 4%, CCT chaperon mod 0, Mm-Cpn inhibitor 0%, gsp ag -8% and gsp antagonist 1%.
Screening CCCCOC(=O)CSC1=C(C#N)C(c2ccccc2OCC)C(C#N)C(=O)N1 (centres undefined) returned TSHR antag 24, uPA generation 14%, CCT chaperon mod 0, Mm-Cpn inhibitor 3%, gsp ag 29% and gsp antagonist 32µM*.
`O=C(Nc1cccc(Cl)c1)Nc1nnc(-c2ccncc2)s1` gave TSHR antag -73*, uPA generation 1%, CCT chaperon mod 0, Mm-Cpn inhibitor -1%, gsp ag -62% and gsp antagonist inconclusive.
`CNC(=O)c1ccsc1NC(=O)c1ccc(S(=O)(=O)N2CCCc3ccccc32)cc1` gave TSHR antag 4, uPA generation inconclusive, CCT chaperon mod 0, Mm-Cpn inhibitor 28µM*, gsp ag -25% and gsp antagonist inconclusive.
Screening Cc1ccc2[nH]c(C(F)(F)F)cc(=O)c2c1 returned TSHR antag 4, uPA generation -8%, CCT chaperon mod -6, Mm-Cpn inhibitor 2%, gsp ag 9%[15.4 µM] and gsp antagonist 3%.
COc1ccccc1NC(=O)c1nc(S(=O)(=O)Cc2ccccc2)ncc1Cl was read as TSHR antag -78*, uPA generation -5%, CCT chaperon mod -1, Mm-Cpn inhibitor 0%, gsp ag 8%[15.4 µM] and gsp antagonist -7%.
For CN1C(=O)S/C(=C\c2ccccc2OCc2ccc(C(=O)O)cc2)C1=O the results were TSHR antag -12, uPA generation 0%, CCT chaperon mod 0, Mm-Cpn inhibitor 1%, gsp ag -21% and gsp antagonist inconclusive.
For O=C(O)c1cccc(Nc2nc(-c3cc4ccccc4oc3=O)cs2)c1 the results were TSHR antag -19, uPA generation -1%, CCT chaperon mod 2, Mm-Cpn inhibitor -3%, gsp ag 5%[15.4 µM] and gsp antagonist 35µM*.
For O=C(COc1ccc(Cl)cc1)Nc1nc(-c2ccc(S(=O)(=O)N3CCOCC3)cc2)cs1 the results were TSHR antag inconclusive, CCT chaperon mod -1, Mm-Cpn inhibitor 45µM*, gsp ag inconclusive and gsp antagonist -14%.
Screening CCN(CC)c1nc(-c2ccccc2)ncc1S(=O)(=O)c1ccc(C)cc1 returned TSHR antag -13, uPA generation 12%, CCT chaperon mod 0, Mm-Cpn inhibitor 1%, gsp ag -4% and gsp antagonist -10%.
COc1ccc(S(=O)(=O)N2CCOCC2)cc1NC(=O)CSc1ccccc1 was read as TSHR antag 6, uPA generation -3%, CCT chaperon mod 3, Mm-Cpn inhibitor 1%, gsp ag 3% and gsp antagonist -7%.
Screening CC(=O)Nc1cc(C(=O)N2CCCC2)ccc1S(=O)(=O)c1ccc(C)cc1 returned TSHR antag 4, uPA generation -3%, CCT chaperon mod -3, Mm-Cpn inhibitor -3%, gsp ag -34% and gsp antagonist -1%.
Screening CC(=O)c1cccc(NC(=O)c2ccc3c(c2)CCCC3)c1 returned TSHR antag -131*, uPA generation inconclusive, CCT chaperon mod -1, Mm-Cpn inhibitor 1%, gsp ag -28% and gsp antagonist -29%.
For Cc1cc(C=O)c(C)n1-c1ccc(NC2CCCC2)c([N+](=O)[O-])c1 the results were TSHR antag -100*, uPA generation 2%, CCT chaperon mod -3, Mm-Cpn inhibitor -3%, gsp ag 1%[15.4 µM] and gsp antagonist -12%.
